# According to PubChem BioAssay:
# Active and inactive are the calls of the source. The rule behind the calls is not given here.
# Target: Pantothenate synthetase (Mycobacterium tuberculosis (strain ATCC 25618 / H37Rv)) (UniProt P9WIL5)
# Test: Recombinant Mtb pantothenate synthetase (PanC) inhibitors, coupled enzyme, confirmatory (AID 375);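 note: 0% = full reaction with vehicle and 100% = no enzyme background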
# Details: coupled enzyme assay; at 10 µM, active compounds read high
# Pantothenate synthetase (Mycobacterium tuberculosis (strain ATCC 25618 / H37Rv)), sequence (P9WIL5 whole entry, looked up): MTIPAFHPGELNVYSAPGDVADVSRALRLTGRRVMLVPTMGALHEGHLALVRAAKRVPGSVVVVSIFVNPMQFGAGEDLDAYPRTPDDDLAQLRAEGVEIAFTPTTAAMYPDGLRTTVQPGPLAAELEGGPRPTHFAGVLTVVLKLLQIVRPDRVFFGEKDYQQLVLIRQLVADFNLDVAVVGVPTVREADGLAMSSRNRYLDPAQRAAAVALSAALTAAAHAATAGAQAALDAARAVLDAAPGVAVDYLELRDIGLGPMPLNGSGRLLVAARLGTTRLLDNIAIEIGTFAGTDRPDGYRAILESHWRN
row,Compound,inhibition
1,COc1ccc(NC(=O)CCCN2C(=O)C3C4C=CC(C4)C3C2=O)c(OC)c1 (stereo not given),2% (inactive)
2,CCN(CC)S(=O)(=O)c1ccc(N2CCCC2)c(C(=O)OCC(=O)/C(C#N)=C(\C)N)c1,6% (inactive)
3,O=C(CN(CC1CCCO1)C(=O)CCC(=O)Nc1ccccn1)NCC1CCCO1 (stereo not given),8% (inactive)
4,Cc1cc(NS(=O)(=O)c2ccc(NC(=O)Nc3ccc4c(c3)OCO4)cc2)no1,0% (inactive)
5,Cc1ccc(NC2=NC3(CCCCC3)N=C(N)N2)c(C)c1,3% (inactive)
6,O=C(c1ccc(Cl)s1)N1CCN(c2nc3ccccc3s2)CC1,6% (inactive)
7,Cc1ccc(-c2cc(C(=O)NCCN3CCOCC3)no2)cc1,3% (inactive)
8,C=CCSc1nc(N)c(C(=O)Nc2ccccc2C)cc1C(N)=O,0% (inactive)
9,O=C(CN1CCOCC1)N1CCN(C(=O)CN2CCOCC2)CC1,6% (inactive)
10,Cc1nnc(SCC(=O)N2CCN(S(=O)(=O)c3ccccc3)CC2)[nH]c1=O,0% (inactive)
11,CCC(=O)N1CCc2cc(Br)cc(S(=O)(=O)C3(C(=O)OC)CC3)c21,0% (inactive)
12,Cc1csc(NC(=O)c2cccc(S(=O)(=O)N3CCCCC3)c2)n1,0% (inactive)
13,Cc1cccc(C(=O)N(C)c2nnc(-c3ccncc3)s2)c1,0% (inactive)
14,COCc1nnc(NC(=O)c2ccc(S(=O)(=O)N(C)c3ccccc3)cc2)o1,0% (inactive)
15,Cc1cccc2c(=O)oc(-c3ccc4c(c3)C(=O)N(CC3CCCO3)C4=O)nc12 (stereo not given),0% (inactive)
16,COc1ccccc1NC(=O)C(O)C(O)C(=O)Nc1ccccc1OC (stereo not given),3% (inactive)
17,CCN(CC)c1ccc(C(=O)n2cnc3ccccc32)cc1,4% (inactive)
18,COc1cc(CN2CCC(C(=O)NC3CCCC3)CC2)ccc1O,0% (inactive)
19,Cc1cc2nc(C3CCN(CC4COc5ccccc5O4)CC3)[nH]c2cc1C (stereo not given),6% (inactive)
20,Cn1c(=O)oc2cc(S(=O)(=O)N3CCN(c4ccccn4)CC3)ccc21,0% (inactive)

row,Compound,inhibition
1,CCOC(=O)c1cc2c(=O)n3ccccc3nc2n(CCCOC)c1=NC(=O)C(C)(C)C,4% (inactive)
2,CC(C)N(O)C(=O)NC(C)(C)C,6% (inactive)
3,CCN(C(=O)CCc1nc(-c2ccccc2F)no1)c1cc(OC)ccc1OC,0% (inactive)
4,CCOC(=O)c1ccc(Oc2cc(C)nc(SC)n2)cc1,0% (inactive)
5,NC1=NC(c2ccc(Cl)cc2)n2c(nc3ccccc32)N1 (stereo not given),0% (inactive)
6,COc1cccc(NC(=O)c2ccccc2NS(C)(=O)=O)c1,0% (inactive)
7,COc1ccc(N2CCN(Cc3nc4ccccc4c(=O)[nH]3)CC2)cc1,0% (inactive)
8,COc1ccc(-c2nn3c(-c4cccc(C)c4)nnc3s2)cc1OC,4% (inactive)
9,Cc1ccc(S(=O)(=O)N(CC(=O)N2CCC(C(N)=O)CC2)Cc2ccc(F)cc2)cc1,0% (inactive)
10,COc1ccc(-c2ccc(CCC(=O)O)n2NC(=O)c2cccs2)cc1,0% (inactive)
11,O=C(NCC1CCCO1)c1ccc(N2CCCCC2)nc1 (stereo not given),0% (inactive)
12,CCCCNC(=O)Cn1c(=O)n(C)c2ccccc21,0% (inactive)
13,Cc1ccc(N2CCN(C(=S)c3ccc(N(C)C)cc3)CC2)cc1,10% (inactive)
14,COc1cc(NC(=O)c2nccnc2C(=O)O)cc(OC)c1,5% (inactive)
15,Cc1cc(C)cc(NC(=O)CCNS(=O)(=O)c2ccc3c(c2)oc(=O)n3C)c1,0% (inactive)
16,CC1CCCCC1NC(=O)CN1CCN(Cc2ccccc2Cl)C1=O (stereo not given),0% (inactive)
17,NC(=O)C1(N2CCCCC2)CCN(C(=O)Nc2ccccc2C(F)(F)F)CC1,1% (inactive)
18,NS(=O)(=O)c1cc2c(cc1Cl)NC(C(Cl)Cl)NS2(=O)=O (stereo not given),2% (inactive)
19,CCc1c(C)c2c(C)nn(-c3ccccc3)c2[nH]c1=O,0% (inactive)
20,O=C(NCCC1=CCCCC1)C1CCN(S(=O)(=O)c2cccc3cccnc23)CC1,19% (inactive)
